Results published in PubChem BioAssay AID2391 (Southern Research Specialized Biocontainment Screening …, 2010).
Screen size: about 310,000 compounds; about 410 (0.13%) were called active. Another 2% or so got no clear call; they are omitted. How the calls were made is not given here. Only a sample is shown. Measured potencies and affinities stand elsewhere.

Assay: inhibition of RSV-induced cytopathic effect – HEp-2 cells, primary 10 µM value included (AID 2391)
Conditions: at 10 µM, hits give high values

CPE inhibition, inactive:
CCOC(=O)/C(C#N)=C/c1c(N2CCN(C)CC2)nc2c(C)cccn2c1=O 1.42%, COc1ccc(NC(=S)N2CCN(c3ccccc3)CC2)c(OC)c1 3.36%, CC(Sc1n[nH]c(N)n1)C(=O)Nc1ccccc1-c1ccccc1 (centres undefined) -0.4%, CCOC(=O)C1(CCOc2ccccc2)CCN(Cc2cccn2-c2ncccn2)CC1 -2.95%, OCC1(CCOc2ccccc2)CCN(Cc2ccncc2)CC1 -0.49%, COc1cc(OC)c(OC)cc1/C=N/NC(=O)c1cccc(S(=O)(=O)N2CCOCC2)c1 0.2%, Cc1cccc(NC(=O)C2CCN(S(=O)(=O)c3ccc4c(c3)NC(=O)CO4)CC2)c1C 0.6%, O=C(O)c1[nH]c2ccc(Cl)cc2c1CC(=O)N1CCN(C(=O)c2ccco2)CC1 0.74%, O=C(c1cc2cc(Cl)ccc2[nH]1)N1CCN(C(=O)c2ccco2)CC1 1.05%, CCOc1ccc(-c2nnc3ccc(SCC(=O)N4CCCCC4)nn23)cc1 1.74%, CCOc1ccc(CNC(=O)CCCn2nc(C)c3c(C)n(-c4ccc(C)cc4)nc3c2=O)cc1 12.6%, COc1cccc(C(=O)NC(=S)Nc2ccc(Cl)c(C(=O)O)c2)c1 1.26%, Cc1ccc(Nc2c([N+](=O)[O-])cc(C(=O)N3CC(=O)Nc4ccccc43)cc2[N+](=O)[O-])c(C)c1 -0.4%, Cc1cccc(Nc2c([N+](=O)[O-])cc(C(=O)N3CC(=O)Nc4ccccc43)cc2[N+](=O)[O-])c1 3.38%, CCOc1cc(/C=C/c2nc3cc(C)c(C)cc3s2)ccc1OCC(=O)N1CCOCC1 15.4%, Cn1cc(CN2CCCC(CO)(Cc3ccccc3)C2)cn1 (centres undefined) -1.49%, Cc1nn(C)c(Cl)c1CN1CCCC(CO)(Cc2ccccc2)C1 (centres undefined) 62.6%, Cc1nn(C)c(Cl)c1CN1CCCC(CO)(Cc2cccc(Cl)c2)C1 (centres undefined) 68.4%, CCN1CCCC(CO)(Cc2ccccc2)C1 (centres undefined) -0.72%, O=C(COC(=O)c1ccc(F)cc1F)Nc1cccnc1Cl 1.68%, CSc1nc(N)c(NC(=O)c2ccc(Br)o2)c(=O)[nH]1 0.99%, CCOC(=O)c1c(C)[nH]c(C(=O)NCc2ccccn2)c1C -0.66%, COc1ccc(NC(=S)NCCc2c(C)[nH]c3ccc(OC)cc23)cc1 1.21%, COc1ccc(NC(=O)CCn2c(=O)c3cccn3c3ccccc32)c(OC)c1 8.66%, COc1ccc(NC(=O)CCn2c(=O)c3cccn3c3ccccc32)cc1 3.29%, C=CCCCCCCCCC(=O)NN 1.7%, Cc1cnc(NC(=O)Cc2c[nH]c3ccccc23)s1 3.89%, CCc1nnc(NC(=O)Cc2c[nH]c3ccccc23)s1 2.52%, NC(=O)[C@@H]1CC2(CC(c3cccc(NC(=O)COc4ccc(Cl)cc4)c3)=NO2)CN1C(=O)c1ccccc1 (some centres undefined) 15.3%, C=C(C)C(=O)Nc1cccc(C2=NOC3(C2)C[C@H](C(N)=O)N(C(=O)c2ccccc2)C3)c1 (some centres undefined) 1.43%, C/C=C(/C)C(=O)Nc1cccc(C2=NOC3(C2)C[C@@H](C(N)=O)N(C(=O)c2ccc(OC)cc2)C3)c1 (some centres undefined) 0.8%, NC(=O)[C@H]1CC2(CC(c3cccc(NC(=O)COc4ccc(Cl)cc4)c3)=NO2)CN1C(=O)c1ccc(Cl)cc1 (some centres undefined) -1.09%, C=CCn1c(-c2cccn(Cc3ccc(Cl)cc3Cl)c2=O)n[nH]c1=S 8.02%, CCCN1CCOC(CC(=O)Nc2ccc([N+](=O)[O-])cc2)C1=O (centres undefined) -1%, O=C(c1cccc(S(=O)(=O)N2CCCC2)c1)N1CCN(c2ncccn2)CC1 1.05%, CCOC(=O)C1CCN(C(=O)c2cccc(S(=O)(=O)N3c4ccccc4CC3C)c2)CC1 (centres undefined) 0.5%, CC1CN(C(=O)c2cccc(S(=O)(=O)Nc3ccc(Cl)cc3)c2)CC(C)O1 (centres undefined) 4.6%, CCC(OC(=O)c1ccco1)C(=O)NCc1ccc(OC)cc1 (centres undefined) 1.29%, O=C(O)/C(=C\c1cccc(F)c1)c1ccc(S(=O)(=O)N2CCCCC2)s1 3.11%, CCC(C)[C@H](NC(=O)OC(C)(C)C)C(=O)N/N=C/c1cccc2nccnc12 (some centres undefined) 0.75%, COc1ccc2nc(/C=N/NC(=O)CCCCCNC(=O)OC(C)(C)C)ccc2c1 6.33%, COc1ccc2nc(/C=N/NC(=O)[C@H](CCSC)NC(=O)OC(C)(C)C)ccc2c1 18.6%, Cc1ccc2cc(/C=N/NC(=O)[C@H](C)NC(=O)OC(C)(C)C)c(Cl)nc2c1 2.96%, C(=C/c1ccnc2nc(SC/C=C/c3ccccc3)nn12)/c1ccccc1 2.09%, Cc1cccc(CCNC(=O)c2nnc(Cc3ccc(Cl)cc3)o2)c1 2.96%, CNc1cc(C(F)(F)F)nc(-c2ccccn2)n1 -0.28%, COc1cc(OC)cc(C(=O)Nc2cccc3c2CCCC3)c1 -0.47%, C=CCn1c(=O)c2c3c(sc2n2c(Nc4ccccc4)nnc12)CCCC3 13.3%, O=C1OC(CCl)CN1Cc1ccc([N+](=O)[O-])cc1 (centres undefined) 0.81%, Cc1ccc(C)c(NC(=O)CN(C)C(=O)c2ccc(S(=O)(=O)N3CCCCCC3)cc2)c1 0.63%, O=C(CNC(=O)c1ccco1)N=Nc1c(O)[nH]c2ccc(Br)cc12 7.48%, Cc1ccc(NCC(=O)N=Nc2c(O)[nH]c3ccc([N+](=O)[O-])cc23)cc1 2.27%, O=C(CNC(=O)c1ccc(Br)cc1)N=Nc1c(O)[nH]c2ccc([N+](=O)[O-])cc12 6.52%, O=C(N=Nc1c(O)[nH]c2ccc([N+](=O)[O-])cc12)c1ccccc1Cl 3.59%, Cc1ccccc1NCC(=O)N=Nc1c(O)[nH]c2ccc([N+](=O)[O-])cc12 0.48%, O=C(O)c1ccccc1N=Nc1c(O)[nH]c2ccc([N+](=O)[O-])cc12 1.41%, Clc1cnc(N/N=C/c2ccco2)c(Cl)c1 5.1%, O=C(CC1C(=O)NCCN1Cc1ccoc1)NCc1cccc(OC(F)(F)F)c1 (centres undefined) -0.85%, CC(Sc1nnc(CNC(=O)c2ccco2)n1C)C(=O)Nc1nccs1 (centres undefined) -0.02%, CCN(CC(=O)NCc1ccc(F)cc1)C(=O)COc1ccc2ccccc2c1 1.64%, COC(=O)CSc1nnc(CNC(=O)c2ccccc2F)n1-c1ccc(F)cc1 1.47%, CSc1ccc(NC(=O)N2CCC(C(=O)c3ccc(F)cc3)CC2)cc1 8.24%, COc1ccc(S(=O)(=O)N2CCN(C(=O)c3ccc4ccccc4n3)CC2)cc1 3.49%, Cc1cc(C)c(NC(=O)CSc2nnc(CNC(=O)c3ccco3)o2)c(C)c1 -0.65%, Cc1cccc(-c2oc3ccccc3c2C#CCCCCO)c1 3.25%, COc1ccccc1-c1oc2ccccc2c1C#CCCO 3.39%, COc1cc(C2NC(C(=O)O)Cc3c2[nH]c2ccccc32)cc(OC)c1OC (centres undefined) 5.99%, CC(=O)Nc1nnc(SCC(=O)c2ccc(F)cc2)s1 1.4%, CCC(=O)Nc1nnc(SCC(=O)c2ccc3c(c2)Cc2ccccc2-3)s1 42.4%, Cc1c(NC(=S)Nc2ccc(Cl)cc2)c(=O)n(-c2ccccc2)n1C 2.83%, Cc1c(Cl)cccc1NC(=S)NCCN1CCOCC1 1.32%, COc1ccc(C(=O)COc2ccc3c(C)cc(=O)oc3c2)cc1 1.42%, Cc1ccc(-c2nnc3c4ccccc4c(C)nn23)cc1S(=O)(=O)N1CCN(CCO)CC1 8.23%, Cc1nn2c(-c3ccc(S(=O)(=O)N4CCN(C)CC4)o3)nnc2c2ccccc12 -1.89%, COc1ccc(-c2nnc3c4ccccc4c(C)nn23)cc1S(=O)(=O)N1CCN(CCO)CC1 -0.91%, Cc1ccc(-c2nnc3c4ccccc4c(C)nn23)cc1S(=O)(=O)N1CCN(C)CC1 0.37%, Cc1cc(NC(=O)CCC(=O)N(Cc2ccco2)C2(C(=O)NC3CCCC3)CCCCC2C)no1 (centres undefined) 2.17%, O=C(c1ccc(F)cc1)N1C2CCC1CC(O)(c1ccc(F)cc1)C2 (centres undefined) 0.65%, COc1ccc(S(=O)(=O)N2CCCCC2)cc1C(=O)N1CCCCCC1 1.11%, CC1Cc2ccccc2N1C(=O)COC(=O)c1ccc(Br)o1 (centres undefined) -0.89%, Cc1ccc(NC(=S)N2CCC(O)CC2)c(C)c1 3.11%, Cc1cccc(C)c1NC(=O)CN(C)CC(=O)c1c(N)n(Cc2ccccc2)c(=O)n(C)c1=O 0.19%, Cc1c(NC(=O)COC(=O)c2cc(-c3cccc4ccccc34)nc3ccccc23)c(=O)n(-c2ccccc2)n1C 1.88%, Cc1ccc2nc(C)cc(C(=O)OCC(=O)Nc3c(C)n(C)n(-c4ccccc4)c3=O)c2c1 2.74%, COc1ccc(/C=N/NC(=O)Cc2ccc(Cl)cc2)cc1OC 1.07%, COc1ccc(NC2=C(NC(C)=O)C(=O)c3ccccc3C2=O)cc1 -0.06%, CN(C)c1ccc(NC2=C(Cl)C(=O)c3ccccc3C2=O)cc1 -2.87%, CCC1=NN2C(=N)/C(=C\c3cccn3-c3ccc(C)c(C)c3)C(=O)N=C2S1 15.3%, CCC1=NN2C(=N)/C(=C\c3cccn3-c3ccc(C)cc3C)C(=O)N=C2S1 16.1%
